Laboratory results taken from PubChem BioAssay (EPA / NIEHS).
Records with an inconclusive call do not appear. Calls of active or inactive are those of the source. How the source made its calls, unless noted: active means hit-call score of the fitted dose curve at least 0.9, where 1 is the maximum; inactive means score below 0.9.

Experiments:
[1] = BSK_3C_SRB: Viability Assessment in the BioMAP Diversity Plus: 3C Assay (AID 2283023); conditions: primary human endothelial cells (HUVEC);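 further: fitted both ways against DMSO so a hit may be signal rise or drop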
Method in brief: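 Cytotoxicity readout in parallel HUVEC 3C cultures: after 24 h compound exposure, cells fixed with 10% TCA, stained with 0.1% SRB and read at 560 nm. Gain or loss relative to DMSO fitted.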

[2] = read-out: Matrix Metallopeptidase 1 (MMP1), MMP1 (gene 4312); experiment: BSK_BE3C_MMP1: BioMAP Diversity Plus: BE3C Assay for Matrix Metallopeptidase 1 (MMP1) Biomarker Activity (AID 2283024); conditions: primary human bronchial epithelial cells; actives raise or lower the signal
Method in brief: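 Human bronchial epithelial cells (BE3C system) exposed to compound for 24 h; MMP1 then quantified by ELISA. Activity was fitted in both directions relative to DMSO.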

[3] = BSK_3C_Vis: BioMAP Diversity Plus: 3C Assay for Morphology Visualization (AID 2283025); conditions: primary human endothelial cells (HUVEC);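 further: fitted both ways so gain or loss versus DMSO counts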;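 on AC50: light microscopy image of cell morphology used as background control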
Method in brief: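 Chemicals were added to primary human umbilical vein endothelium, cells were incubated 24 h, and morphology was then visualized by light microscopy. Gain or loss of signal was fitted bidirectionally relative to DMSO.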

[4] = read-out: Pselectin, SELP (gene 6403); experiment: BSK_4H_Pselectin: BioMAP Diversity Plus: 4H Assay for Pselectin Biomarker Activity (AID 2283026); conditions: primary human endothelial cells (HUVEC); actives raise or lower the signal
Method in brief: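 ELISA read-out of P-selectin on human umbilical vein endothelium after 24 h of dosing. Values derive from bidirectional fitting relative to DMSO. Parallel SRB protein staining flagged overt cytotoxicity.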

[5] = BSK_4H_SRB: Viability Assessment in the BioMAP Diversity Plus: 4H Assay (AID 2283027); conditions: primary human endothelial cells (HUVEC);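 further: cells exposed to compound for 24 h before staining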;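 on AC50: curves fitted both ways versus DMSO so AC50 may be loss or gain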
Method in brief: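 Human umbilical vein endothelial cells, 24 h after chemical dosing; total protein measured by 0.1% sulforhodamine B staining after 10% TCA fixation, read at 560 nm. Bidirectional fitting against DMSO.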

[6] = BSK_BE3C_SRB: Viability Assessment in the BioMAP Diversity Plus: BE3C Assay (AID 2283028); conditions: primary human bronchial epithelial cells
Method in brief: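 Cytotoxicity read-out: SRB (0.1%) staining of TCA-fixed (10%) human lung bronchial epithelial cells, absorbance 560 nm, 24 h post-dosing. Curves fitted both directions relative to DMSO.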

[7] = read-out: Thrombomodulin, THBD (gene 7056); experiment: BSK_3C_Thrombomodulin: BioMAP Diversity Plus: 3C Assay for Thrombomodulin Biomarker Activity (AID 2283029); conditions: primary human endothelial cells (HUVEC); actives raise or lower the signal
Method in brief: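 Read-out is ELISA of thrombomodulin on human umbilical vein endothelium 24 h after chemical dosing. Gain or loss of signal is scored relative to DMSO. Overt cytotoxicity is checked in parallel cultures by sulforhodamine B staining.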

[8] = read-out: Urokinase-type plasminogen activator receptor (uPAR), PLAUR (gene 5329); experiment: BSK_4H_uPAR: BioMAP Diversity Plus: 4H Assay for Urokinase-type plasminogen activator receptor (uPAR) Biomarker Activity (AID 2283030); conditions: primary human endothelial cells (HUVEC); actives raise or lower the signal
Method in brief: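 uPAR level read by ELISA on HUVEC cultures (BioMAP 4H) 24 h post-dosing, analyzed for gain or loss relative to DMSO. Parallel SRB staining assessed overt cytotoxicity.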

[9] = read-out: Vascular endothelial growth factor receptor 2 (Homo sapiens) (UniProt P35968); experiment: BSK_4H_VEGFRII: BioMAP Diversity Plus: 4H Assay for Vascular endothelial growth factor receptor 2 (VEGFR2) Biomarker Activity (AID 2283031); conditions: primary human endothelial cells (HUVEC); actives raise or lower the signal;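 on AC50: cell-surface VEGFR2 protein level quantified by ELISA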
Method in brief: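 Measured by ELISA after 24 h of compound treatment: VEGFR2 on primary human umbilical vein endothelial cells, fitted in both directions relative to DMSO. Parallel cultures received SRB staining (560 nm) for overt cytotoxicity.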

[10] = read-out: Human Leukocyte Antigen - DR isotype (HLADR), HLA-DRA (gene 3122); experiment: BSK_BE3C_HLADR: BioMAP Diversity Plus: BE3C Assay for Human Leukocyte Antigen - DR isotype (HLADR) Biomarker Activity (AID 2283032); conditions: primary human bronchial epithelial cells; actives raise or lower the signal
Method in brief: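 ELISA read-out of HLA-DR on human lung bronchial epithelial primary cells, measured 24 h post-dosing. Both increases and decreases were scored relative to DMSO vehicle.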

[11] = read-out: Vascular cell adhesion molecule 1 (VCAM1), VCAM1 (gene 7412); experiment: BSK_4H_VCAM1: BioMAP Diversity Plus: 4H Assay for Vascular cell adhesion molecule 1 (VCAM1) Biomarker Activity (AID 2283033); conditions: primary human endothelial cells (HUVEC); actives raise or lower the signal
Method in brief: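 ELISA read-out of VCAM-1 on human umbilical vein endothelium 24 hours after chemical dosing; gain or loss of signal was fitted relative to DMSO, with sulforhodamine B staining of parallel cultures flagging overt cytotoxicity.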

[12] = read-out: Interferon-gamma inducible Protein 10 (IP10), CXCL10 (gene 3627); experiment: BSK_BE3C_IP10: BioMAP Diversity Plus: BE3C Assay for Interferon-gamma inducible Protein 10 (IP10) Biomarker Activity (AID 2283034); conditions: primary human bronchial epithelial cells; actives raise or lower the signal
Method in brief: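 Chemical is dosed onto human lung bronchial epithelial primary cells, cultures are incubated 24 h, and IP-10 is then quantified by ELISA. Gain or loss of signal is fitted in both directions relative to DMSO.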

[13] = read-out: Monokine induced gamma interferon (MIG), CXCL9 (gene 4283); experiment: BSK_BE3C_MIG: BioMAP Diversity Plus: BE3C Assay for Monokine induced gamma interferon (MIG) Biomarker Activity (AID 2283035); conditions: primary human bronchial epithelial cells; actives raise or lower the signal;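 further: MIG protein measured by ELISA in BE3C cultures after 24 h of dosing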
Method in brief: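 Primary human bronchial epithelial cells treated for 24 h; MIG levels measured by ELISA, fitted bidirectionally versus DMSO. Parallel SRB total-protein staining assessed cytotoxicity.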

[14] = read-out: Transforming growth factor beta 1 (TGFb1), TGFB1 (gene 7040); experiment: BSK_BE3C_TGFb1: BioMAP Diversity Plus: BE3C Assay for Transforming growth factor beta 1 (TGFb1) Biomarker Activity (AID 2283036;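 further: TGF-b1 protein level measured by ELISA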); conditions: primary human bronchial epithelial cells; actives raise or lower the signal
Method in brief: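 Primary human lung bronchial epithelial cells; compound exposure 24 h; TGF-b1 by ELISA; bidirectional fit, DMSO baseline. Parallel SRB total-protein staining for cytotoxicity.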

[15] = read-out: Plasminogen activator inhibitor-1 (PAI1), SERPINE1 (gene 5054); experiment: BSK_BE3C_PAI1: BioMAP Diversity Plus: BE3C Assay for Plasminogen activator inhibitor-1 (PAI1) Biomarker Activity (AID 2283037); conditions: primary human bronchial epithelial cells; actives raise or lower the signal
Method in brief: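 Primary human lung bronchial epithelial cells; chemical dosing; 24 h; PAI-1 measured by ELISA; bidirectional fit referenced to DMSO as negative control.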

[16] = read-out: urokinase plasminogen activator (uPA), PLAU (gene 5328); experiment: BSK_BE3C_uPA: BioMAP Diversity Plus: BE3C Assay for urokinase plasminogen activator (uPA) Biomarker Activity (AID 2283038); conditions: primary human bronchial epithelial cells; actives raise or lower the signal;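 further: uPA protein level quantified by ELISA in cell cultures; uPA read one day after compound addition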
Method in brief: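 ELISA for uPA on human primary bronchial epithelial cultures 24 h post-treatment, gain or loss against DMSO. Parallel SRB staining (0.1% after 10% TCA fixation, 560 nm) assessed overt cytotoxicity.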

[17] = read-out: Urokinase-type plasminogen activator receptor (uPAR), PLAUR (gene 5329); experiment: BSK_BE3C_uPAR: BioMAP Diversity Plus: BE3C Assay for Urokinase-type plasminogen activator receptor (uPAR) Biomarker Activity (AID 2283039); conditions: primary human bronchial epithelial cells; actives raise or lower the signal;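 further: cells exposed to compound for one day before measurement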
Method in brief: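 Human bronchial epithelial primary cells; chemical exposure 24 h; uPAR by ELISA; bidirectional fit vs DMSO control.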

[18] = read-out: Interleukin-6 (IL6), IL6 (gene 3569); experiment: BSK_CASM3C_IL6: BioMAP Diversity Plus: CASM3C Assay for Interleukin-6 (IL6) Biomarker Activity for (AID 2283040); conditions: primary human coronary artery smooth muscle cells; actives raise or lower the signal
[19] = read-out: Tissue plasminogen activator (tPA), PLAT (gene 5327); experiment: BSK_BE3C_tPA: BioMAP Diversity Plus: BE3C Assay for Tissue plasminogen activator (tPA) Biomarker Activity (AID 2283041); conditions: primary human bronchial epithelial cells; actives raise or lower the signal
Method in brief: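 Primary human lung bronchial epithelial cultures receive test chemical; after 24 h, tPA is quantified by ELISA, and gain or loss of signal is fitted bidirectionally relative to DMSO baseline.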

[20] = molecular target: human Vitamin D Receptor (VDR), VDR (gene 7421) (UniProt P11473); experiment: ATG_VDR_TRANS: Attagene TRANS-FACTORIAL HepG2 Assay for human Vitamin D Receptor (VDR) (AID 2283022; active means hit-call score of the fitted dose curve at least 0.9, where 1 is the maximum)
Method in brief: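 Transactivation by an exogenous VDR-Gal4 chimera in transiently transfected HepG2 cells was measured as reporter transcript level 24 hours after chemical treatment. RT-PCR products were analysed by capillary electrophoresis and fitted in the positive direction relative to DMSO.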

Measured: AC50

Chain of human Vitamin D Receptor (VDR), VDR (gene 7421) (P11473 whole entry, looked up, the tested form may be a part): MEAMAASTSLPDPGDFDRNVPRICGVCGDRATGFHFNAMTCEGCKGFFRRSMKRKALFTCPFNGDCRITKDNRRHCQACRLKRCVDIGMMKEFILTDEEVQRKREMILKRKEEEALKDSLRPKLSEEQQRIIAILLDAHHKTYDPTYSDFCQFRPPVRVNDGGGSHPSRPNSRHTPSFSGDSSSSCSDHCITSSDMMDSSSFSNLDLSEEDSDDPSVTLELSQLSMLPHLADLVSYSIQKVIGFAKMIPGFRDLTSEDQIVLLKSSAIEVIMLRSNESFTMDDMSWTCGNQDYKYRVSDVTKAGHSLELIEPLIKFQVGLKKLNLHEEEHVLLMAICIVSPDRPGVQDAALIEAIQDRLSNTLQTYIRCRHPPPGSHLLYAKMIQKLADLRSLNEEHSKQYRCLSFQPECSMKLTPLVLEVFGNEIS

CC(=O)OC/C=C(\C)CCC=C(C)C
inactive: [1] | [2] | [3] | [4] | [5] | [6] | [7] | [8] | [9] | [10] | [11] | [12] | [13] | [14] | [15] | [16] | [17] | [18] | [19]

CCCCCCCCCCCCCO
inactive: [20] | [6] | [7] | [10] | [13] | [14] | [15] | [16] | [17] | [18]
active: [1] 32.1 µM | [2] 20.6 µM | [3] 38.6 µM | [4] 35.1 µM | [5] 31.8 µM | [8] 38.9 µM | [9] 30.6 µM | [11] 36.1 µM | [12] 29.7 µM | [19] 26.9 µM

Cc1c(C(=O)O)c(O)cc2c1C(=O)c1c(O)c([C@@H]3O[C@H](CO)[C@@H](O)[C@H](O)[C@H]3O)c(O)c(O)c1C2=O
inactive: [20] | [1] | [2] | [3] | [4] | [5] | [6] | [7] | [8] | [9] | [10] | [11] | [12] | [13] | [14] | [15] | [16] | [17] | [18] | [19]

Nc1ccc(S(=O)(=O)c2ccc(N)cc2)cc1
inactive: [1] | [2] | [3] | [4] | [5] | [6] | [7] | [8] | [9] | [10] | [11] | [12] | [13] | [14] | [15] | [16] | [17] | [18] | [19]

CCCCCCCCCCCC(=O)OC
inactive: [20] | [1] | [2] | [3] | [4] | [5] | [6] | [7] | [8] | [9] | [10] | [11] | [12] | [13] | [14] | [15] | [16] | [17] | [18] | [19]

O=C(N[C@@H](Cc1ccccc1)[C@@H](O)C(=O)N1C[C@@H](O)[C@@H](O)C1)c1cc2cc(Cl)ccc2[nH]1
inactive: [20] | [1] | [2] | [3] | [4] | [5] | [6] | [7] | [8] | [9] | [10] | [11] | [12] | [13] | [14] | [15] | [16] | [17] | [18] | [19]

CCCCCCCCCCCCCCCC
inactive: [1] | [2] | [3] | [4] | [5] | [6] | [7] | [8] | [9] | [10] | [11] | [12] | [13] | [14] | [15] | [16] | [17] | [18] | [19]
